In PubChem BioAssay:
The source made the active and inactive calls.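 Rule for the calls, unless noted: active = fluorescence slope after compound addition differing from the mean of all screened samples at 99.7% confidence, in either direction; inactive = the rest.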

Legend:
[1] = inhibitors of TNFa-induced NFkB p65 translocation, primary screen, imaging, HUVEC, MLSMR starter and 10KST1 sets (AID 438;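 active = inhibition above 20% together with a positive visual image hit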;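 note: compound added about 3h40 before a 20 min TNFalpha stimulation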;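 for inhibition: signal is the nuclear over cytoplasmic p65 intensity ratio per well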); details: HUVEC TNFa-induced p65 nuclear translocation; cell count: measured here: nuclei count (cytotoxicity indicator), at 2.08 µM; inhibition: at 2 µM, stronger effect = higher value, 0% TNFa-plus-vehicle, 100% no-TNFa wells
[2] = inhibitors of mutant huntingtin aggregation, primary screen, imaging, exon1htt(103Q)mCFP cells, high-content imaging (AID 483;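 active = visual image review flags a hit and inhibition of aggregation exceeds 20%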;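 note: compound exposure lasted 3 days before fixation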;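 for nuclei count: percent of the per-plate median nuclei count of sample wells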); details: exon1htt(103Q)mCFP cell line, aggregate imaging, at 2 µM; inhibition of aggregation: stronger effect = higher value; nuclei count: measured here: cell count, toxicity
[3] = inhibitors of E-selectin induction by TNFa, primary screen, imaging, HUVEC, immunofluorescence, MLSMR starter and 10KST1 sets (AID 487;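 active = visually confirmed hit in the image check and inhibition above 20%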;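 for inhibition: signal is fraction of cell area covered by stained E-selectin grains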;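 for nuclei count: 100% = median nuclei count of all wells on the same plate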); details: HUVEC TNFalpha-induced E-selectin immunofluorescence imaging, at 2 µM; inhibition: stronger effect = higher value; nuclei count: measured here: cell number, toxicity
[4] = molecular target: Voltage-gated potassium channel subunit beta-2 (Rattus norvegicus) (UniProt P62483); test: KvBeta enzyme negative modulators, primary screen, biochemical, NADPH fluorescence (AID 622;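 active = fluorescence slope higher than the sample average by over 3 SD, cut at about -0.22 in these data, passing the limit was not always enough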;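 note: slope of raw intensity against log time taken from 70 to 1610 s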); details: recombinant KvBeta, 4-cyanobenzaldehyde reduction, at 10 µM, stronger effect = higher value
[5] = molecular target: Voltage-gated potassium channel subunit beta-2 (Rattus norvegicus) (UniProt P62483); test: KvBeta positive modulators, primary screen, biochemical, NADPH fluorescence (AID 623;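 active = NADPH fluorescence slope more negative than the mean of all samples by about 3 SD, 99.7% confidence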;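 note: fluorescence intensity change per second fitted from 20 to 320 s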); details: Recombinant KvBeta, NADPH fluorescence decrease slope, 10 min; at 10 µM; stronger effect = lower value
[6] = molecular target: Alpha-2C adrenergic receptor (Homo sapiens) (UniProt P18825); test: modulators of alpha2C/GIRK thallium flux, primary screen, cell-based, HEK293 alpha2C/GIRK1/2 (AID 624); details: thallium flux BTC fluorescence, at 10 µM, actives lie on both sides;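 note: slope of fluorescence ratio to pre-addition baseline per second over 15 to 24 s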
[7] = inhibitors of Sendai virus-induced IRF3 signaling, primary screen, TLR/RLR signaling modifier project, cell-based, Sendai virus stimulus, luciferase, 10K MLSCN set (AID 602276;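 active = inhibition at or above 50% at 10 µM; inactive = inhibition below 50%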;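 note: firefly luciferase from ISG56 promoter only with Renilla not read in this screen; 0% = Sendai virus plus DMSO and 100% = medium plus DMSO without virus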); details: HEK293 RL24 IRF3 luciferase reporter, at 10 µM, stronger effect = higher value
[8] = inhibitors of poly I:C-induced TLR3 signaling, primary screen, cell-based, poly I:C stimulus, luciferase, 10K MLSCN set (AID 602277;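 active = inhibition of the reporter signal at or above 50%; inactive = inhibition below 50%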); details: HEK293-TLR3 RL24 IRF3 luciferase reporter, at 10 µM, stronger effect = higher value

Voltage-gated potassium channel subunit beta-2 (Rattus norvegicus), sequence (P62483 whole entry, looked up): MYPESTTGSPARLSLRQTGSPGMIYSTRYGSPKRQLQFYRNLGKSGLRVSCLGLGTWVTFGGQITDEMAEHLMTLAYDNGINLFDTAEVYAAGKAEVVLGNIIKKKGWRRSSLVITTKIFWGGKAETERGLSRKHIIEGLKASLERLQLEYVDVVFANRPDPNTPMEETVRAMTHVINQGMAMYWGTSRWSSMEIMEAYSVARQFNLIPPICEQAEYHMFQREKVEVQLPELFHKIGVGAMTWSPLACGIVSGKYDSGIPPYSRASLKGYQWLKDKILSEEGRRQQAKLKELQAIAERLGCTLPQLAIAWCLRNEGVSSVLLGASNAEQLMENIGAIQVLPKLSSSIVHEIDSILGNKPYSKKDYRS
Alpha-2C adrenergic receptor (Homo sapiens), sequence (P18825 whole entry, looked up): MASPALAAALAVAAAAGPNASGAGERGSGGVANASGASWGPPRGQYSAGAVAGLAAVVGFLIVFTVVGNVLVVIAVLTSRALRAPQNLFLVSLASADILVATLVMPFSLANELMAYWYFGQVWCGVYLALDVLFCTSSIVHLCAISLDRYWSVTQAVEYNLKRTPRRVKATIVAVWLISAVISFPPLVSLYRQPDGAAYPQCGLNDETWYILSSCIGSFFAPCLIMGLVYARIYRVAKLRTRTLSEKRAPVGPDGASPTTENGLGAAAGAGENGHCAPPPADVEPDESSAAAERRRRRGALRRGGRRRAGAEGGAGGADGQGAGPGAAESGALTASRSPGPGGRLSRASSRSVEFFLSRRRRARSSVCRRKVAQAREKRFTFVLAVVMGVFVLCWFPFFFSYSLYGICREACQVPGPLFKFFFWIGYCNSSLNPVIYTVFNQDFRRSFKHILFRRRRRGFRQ

Row | SMILES | cell count [1] | inhibition [1] | inhibition of aggregation [2] | nuclei count [2] [%] | inhibition [3] | nuclei count [3] [%] | fluorescence slope [4] | NADPH fluorescence slope [5] | slope [6] | inhibition [7] | inhibition [8]
1 | COc1cccc(C(=O)N2CCCC(c3nc(-c4cccs4)no3)C2)c1 (stereo not drawn) | 446 | -25.5% (inactive) | 19.7% (inactive) | 74.5 | 22.9% (inactive) | 95.9 | -0.467 (inactive) | -3.3e-05 (inactive) | 0.00563 (inactive) | 24.8% (inactive) | -19.2% (inactive)
2 | CC1=C(C(=O)NC2CCCC(C)C2C)C2(CCCCC2)OC1=O (stereo not drawn) | 515 | 3.3% (inactive) | 18.1% (inactive) | 64.9 | -37.4% (inactive) | 114 | -0.598 (inactive) | -6.8e-07 (inactive) | 0.00687 (inactive) | -0.153% (inactive) | 17.7% (inactive)
3 | Cc1cnc(NC(=O)CSc2nnc(COc3c(C)cccc3C)o2)s1 | 628 | 10.9% (inactive) | -2.5% (inactive) | 103 | -22.4% (inactive) | 121 | -0.537 (inactive) | -4.4e-05 (inactive) | 0.00686 (inactive) | 12.1% (inactive) | 39% (inactive)
4 | CCOc1ccc(N(CC(=O)Nc2cccc(OC)c2)S(=O)(=O)c2c(C)noc2C)cc1 | 490 | -7.9% (inactive) | 18.7% (inactive) | 67 | -27% (inactive) | 109 | -0.518 (inactive) | -2.7e-05 (inactive) | 0.00799 (inactive) | 24.2% (inactive) | 22.1% (inactive)
5 | Cc1nn(Cc2ccc(C(=O)NC3CCCCC3)o2)c(C)c1Br | 463 | -0.6% (inactive) | 24.1% (inactive) | 72.2 | -30.6% (inactive) | 108 | -0.395 (inactive) | -3.4e-05 (inactive) | 0.00387 (inactive) | 7.39% (inactive) | 11.6% (inactive)
6 | C=CCn1c(SCC(=O)NCCCC)nc2scc(-c3ccco3)c2c1=O | 650 | -6.7% (inactive) | 2.2% (inactive) | 120 | -4.2% (inactive) | 99.8 | -0.444 (inactive) | -3.5e-05 (inactive) | 0.00561 (inactive) | 19.3% (inactive) | 28.9% (inactive)
7 | CC1CCCCN1S(=O)(=O)c1ccc(NC(=O)c2cccs2)cc1 (stereo not drawn) | 678 | -14.6% (inactive) | 25.4% (inactive) | 86.3 | -25.1% (inactive) | 104 | -0.431 (inactive) | 9.2e-06 (inactive) | 0.00361 (inactive) | -0.562% (inactive) | 5.71% (inactive)
8 | CCC(C)NC(=O)c1ccccc1NC(=O)C(C)N(c1ccccc1)S(C)(=O)=O (stereo not drawn) | 643 | 3.1% (inactive) | 5% (inactive) | 108 | -7% (inactive) | 99.9 | -0.479 (inactive) | 8.2e-06 (inactive) | 0.00595 (inactive) | 5.01% (inactive) | 28.8% (inactive)
